Reference: paper PMC6925144, “A prospective compound screening contest identified broader inhibitors for Sirtuin 1” (Scientific Reports, 2019)
In all, about 3,200 compounds were measured (“TSA(without NAD+) / Primary screening (TSA) / delta Tm (K)”: median about -0.07, highest 2% from about 0.37 on). Many of the other results were omitted from the sample, so the highest values are more common in it than they were.

biological target: NAD-dependent deacetylase Sirtuin 1 (human, UniProt Q96EB6); experiment: primary screen, delta tm; design: single well (n = 1); conditions: 10 µM
Outline: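 Thermal shift of Sirtuin 1 measured without NAD+, compound at 10 µM (n = 1); value is ΔTm, with hits defined as ΔTm > 0.45 K or < −1.5 K. Hits retested at 5, 10, 20 µM (n = 4) and counterscreened on bovine carbonic anhydrase and ABL1 SH2 domain.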

NAD-dependent deacetylase Sirtuin 1, sequence (Q96EB6 2-747 limits assumed): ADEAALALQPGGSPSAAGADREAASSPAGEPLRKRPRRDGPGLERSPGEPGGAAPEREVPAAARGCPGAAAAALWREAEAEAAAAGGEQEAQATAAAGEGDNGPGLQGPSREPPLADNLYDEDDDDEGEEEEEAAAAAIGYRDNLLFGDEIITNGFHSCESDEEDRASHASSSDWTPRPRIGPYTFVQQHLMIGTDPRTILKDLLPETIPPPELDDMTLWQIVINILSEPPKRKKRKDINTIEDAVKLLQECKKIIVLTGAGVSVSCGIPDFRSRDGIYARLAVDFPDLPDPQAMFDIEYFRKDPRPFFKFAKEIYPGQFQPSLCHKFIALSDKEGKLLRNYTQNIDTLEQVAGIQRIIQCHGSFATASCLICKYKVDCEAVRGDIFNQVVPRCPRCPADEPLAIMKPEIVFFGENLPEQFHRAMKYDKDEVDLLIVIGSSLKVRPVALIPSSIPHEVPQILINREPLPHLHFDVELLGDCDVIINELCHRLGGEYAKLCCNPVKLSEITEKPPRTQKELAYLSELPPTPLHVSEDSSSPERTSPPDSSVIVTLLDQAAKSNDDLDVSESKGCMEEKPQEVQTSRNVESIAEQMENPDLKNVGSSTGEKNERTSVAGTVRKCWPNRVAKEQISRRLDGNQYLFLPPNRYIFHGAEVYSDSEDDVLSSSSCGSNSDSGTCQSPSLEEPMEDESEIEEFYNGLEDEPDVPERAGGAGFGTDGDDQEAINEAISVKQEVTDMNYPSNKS

In order of rising “TSA(without NAD+) / Primary screening (TSA) / delta Tm (K)” value:
1. NC(=O)c1ccc(C(=O)OCC(=O)c2cc3ccccc3o2)cc1  -0.38 K
2. COc1ccc(NC(=O)COc2ccc(C(=O)NCC34CC5CC(CC(C5)C3)C4)cc2OC)cc1  -0.34 K
3. CC(=O)N(c1nn(CN2CCN(c3ccc(C(N)=O)cn3)CC2)c(=S)s1)C1CC1  -0.23 K
4. CN(CC(=O)Nc1cccc2ccccc12)C(=O)C1=COCCO1  -0.23 K
5. CC(C)Oc1ccc(C(=O)C2=C(O)C(=O)N(CCCN3CCOCC3)C2c2cccs2)cc1 (stereo not drawn)  -0.23 K
6. NC(=O)C1CCN(c2ncnc3sc4c(c23)CCC4)CC1  -0.21 K
7. NC(=S)c1ccc(C(=O)NCc2ccnc(OCC(F)(F)F)c2)cc1  -0.18 K
8. CCOC(=O)c1ccc(S(=O)(=O)N2CCC(C(=O)OCC(=O)NCC34CC5CC(CC(C5)C3)C4)CC2)cc1  -0.13 K
9. CC(=O)N1Cc2ccccc2CC1C(=O)NC1CCOc2ccccc21 (stereo not drawn)  -0.13 K
10. O=C(Nc1ccc(Oc2ncccn2)cc1)c1ccc(S(=O)(=O)Nc2ccc(F)cc2)cc1  -0.11 K
11. c1nc(N2CCNCC2)c2sccc2n1  -0.08 K
12. O=C(CCc1c[nH]c2ccccc12)NCCc1ccco1  -0.05 K
13. Cc1nnc(CNC(=O)c2cc(-c3ccccc3)nc3c(C(N)=O)ncn23)s1  -0.04 K
14. Cc1nc2cc(C(=O)Nc3ccc(NC(=O)N4CCCCCC4)cc3)ccc2n1C  -0.04 K
15. COc1ccc2[nH]cc(C3CCN(C(=O)c4coc(C)c4)CC3)c2c1  -0.03 K
16. Cc1nc(N2CCC(NC(N)=O)CC2)c2c3c(sc2n1)CCCC3  -0.03 K
17. COc1cccc(NC(=S)Nc2cccc(S(=O)(=O)N(C)c3ccccc3)c2)c1  -0.03 K
18. O=C(CCc1c[nH]c2ccccc12)Nc1cccc(S(=O)(=O)NCc2ccco2)c1  -0.01 K
19. COc1ccccc1NS(=O)(=O)c1ccc(NC(=O)CNC(=O)C23CC4CC(CC(C4)C2)C3)cc1  0.03 K
20. NC(=O)c1ccc(COC(=O)c2cc3c(ccc4ccccc43)[nH]2)cc1  0.05 K
21. NC(=O)c1ccc(CN2CCSCC2)cc1  0.06 K
22. CC1Cc2ccccc2N1c1ncnc2ccsc12 (stereo not drawn)  0.07 K
23. Cc1nc(N2CCC(C(N)=O)CC2)c2c3c(sc2n1)CCC3  0.07 K
24. Cc1[nH]c2ccccc2c1CC(=O)Nc1cccc(-c2noc(=O)[nH]2)c1  0.07 K
25. CCN(CC)CCNC(=O)c1ccc(NC(=O)CC2CCCC2)cc1  0.07 K
26. COc1ccccc1NC(=O)COc1ccc(C(=O)OCC(=O)NC23CC4CC(CC(C4)C2)C3)cc1OC  0.08 K
27. Cc1ccc(NC(=O)CN2CCN(C(=O)c3ccc(-c4ccc(Cl)cc4)o3)CC2)cc1  0.08 K
28. Cc1nc(COc2ccc(C(=O)Nc3ccc(S(=O)(=O)Nc4cccc(F)c4)cc3)cc2)cs1  0.09 K
29. CN(c1ccccc1)S(=O)(=O)c1cccc(C(=O)NCCc2c[nH]c3ccccc23)c1  0.16 K
30. CC(C)(C)c1ccc(OCC(=O)NNC(=O)c2cccnc2O)cc1  0.17 K
31. CN(c1ccccc1)S(=O)(=O)c1cccc(NC(=O)CNc2cccc3ccccc23)c1  0.17 K
32. COc1ccc(NC(=O)c2ccccc2NC(=O)COC(=O)C23CC4CC(CC(O)(C4)C2)C3)cc1  0.19 K
33. Cc1ccc2nc(-c3ccc(NC(=O)C(C)Cl)cc3)sc2c1 (stereo not drawn)  0.22 K
34. Cc1ccc(N(C)S(=O)(=O)c2cccc(C(=O)NCCc3c[nH]c4ccccc34)c2)cc1  0.23 K
35. O=C(CCc1c[nH]c2ccccc12)Nc1ccc2nc[nH]c(=O)c2c1  0.26 K
36. NC(=O)C1CCN(c2ncnc3sc4c(c23)CCCCC4)CC1  0.36 K
37. O=C1NC(=S)NC(=O)C1=Cc1cn(-c2ccccc2)nc1-c1cc2ccccc2o1  0.36 K
38. CN(c1ccccc1)S(=O)(=O)c1cccc(NC(=O)CCc2c[nH]c3ccccc23)c1  0.38 K
39. COc1ccccc1NC(=O)c1ccc(NC(=O)COC(=O)C23CC4CC(CC(C4)C2)C3)cc1  0.42 K
40. N#CC(C(=O)c1ccc(NS(=O)(=O)c2ccccc2)cc1)c1nc(-c2ccccn2)cs1 (stereo not drawn)  0.46 K
41. CN(c1ccccc1)S(=O)(=O)c1cccc(NC(=O)CCCc2c[nH]c3ccccc23)c1  0.52 K
42. O=C(CCc1c[nH]c2ccccc12)Nc1nnc(-c2ccccc2)o1  0.52 K
43. Cc1nc(N2CCC(C(N)=O)CC2)c2c3c(sc2n1)CCCC3  0.56 K
44. Cc1nc(N2CCC(C(N)=O)CC2)c2c3c(sc2n1)CCCCC3  0.78 K
45. COc1ccc(NC(=O)c2ccc(NC(=O)COC(=O)C34CC5CC(CC(Br)(C5)C3)C4)cc2)cc1  1.08 K
